NALP1 inh = inhibitors of NALP1 inflammasome in yeast; S. cerevisiae NALP1/ASC/caspase-1 growth, X-gal OD620, 72 h; inhibition, % at 10 µM; 280,000 tested, 0.61% active; AID 2071; in the data active = inhibition mostly above about 24%, no sharp cut-off; inactive = mostly below about 32%
NALP3 yeast inh = blocks the NALP3 inflammasome reconstituted in yeast; Yeast reconstituted NLRP3/ASC/caspase-1, beta-gal luminescence, 24 h; inhibition, % at 10 µM; 330,000 tested, 0.39% active;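 active = inhibition of 50% or more; inactive = inhibition below 50%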;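 also: plate controls were induced DMSO wells for no effect and uninduced yeast grown without galactose for full effect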
tim23-1 inh = tim23-1 yeast growth inhibition | AID 463212 | 330,000 tested, 1.3% active | inhibition, % at 20 µM | S. cerevisiae tim23-1 growth, BacTiter-Glo luminescence, 24 h;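 active = growth inhibition of the mutant yeast at or above 50%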;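 also: temperature-sensitive mutant grown at 25 °C; plate controls were DMSO-treated mutant yeast for no effect and medium wells lacking yeast for full effect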
tim10-1 inh = inhibits growth of tim10-1 mutant yeast; S. cerevisiae tim10-1 ts strain growth, BacTiter-Glo, 24 h; inhibition, % at 20 µM; 330,000 tested, 2.2% active;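 active = inhibition of at least 40%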;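 also: mutant grown at 25 °C; 0% = DMSO wells with yeast and 100% = wells holding no yeast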
SKKanGAS inh = blocks kanamycin growth of S. pyogenes SKKanGAS strain; BacTiter-Glo, 6 h; inhibition, % at 7.5 µM; 300,000 tested, 1.3% active;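 active = mean replicate score, as percent of positive control median, at least 50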;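 also: strain carries kanamycin resistance gene driven by streptokinase promoter and grows in 40 µg/ml kanamycin; loss of luminescence reflects streptokinase promoter inhibition or plain growth inhibition; 0% = median of DMSO wells and 100% = positive control at its reference dose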
TIM10 inh = growth inhibitors of TIM10 yeast strain | inhibition, % at 10 µM | S. cerevisiae TIM10 strain growth, BacTiter-Glo luminescence, 24 h | AID 463195 | 330,000 tested, 1.4% active;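 active = inhibition of 40% or more at the single tested concentration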;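 also: wild-type TIM10 isogenic control strain grown at permissive 25 °C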
tim23-1 confirm = tim23-1 yeast growth inhibition, confirmed | S. cerevisiae tim23-1 growth, BacTiter-Glo luminescence, 24 h | shares compounds with tim23-1 inh | inhibition, % at 20 µM | AID 463218 | 4,400 tested, 83% active;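 active = inhibition above about 39% in either of two replicate wells at 20 µM, limit read from the data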;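 also: temperature-sensitive tim23-1 mutant grown at 25 °C; 0% = DMSO wells with yeast and 100% = medium wells without yeast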
Starred values were filed as active, the others as inactive; ? = inconclusive; nt = not tested or not shown. Compounds with a hit are over-represented: about 4.9% of the library has one in this group of screens.

SMILES | NALP1 inh | NALP3 yeast inh | tim23-1 inh | tim10-1 inh | SKKanGAS inh | TIM10 inh | tim23-1 confirm
CC(C)N(CCNC(=O)C1CCCN(c2ncnc3c2nc2n3CCCCC2)C1)Cc1ccccc1 (configuration not stated) | 10 | 2 | -2 | 2 | 0 | 6 | nt
Oc1ccc(Nc2ccnc3cc(Cl)ccc23)cc1 | 18 | 11 | 2 | 9 | 1 | -5 | nt
CC(=O)Oc1ccc(/C=C2/SC(=S)N(Cc3ccccc3)C2=O)cc1 | 6 | 15 | 4 | -18 | 20 | 19 | nt
CCOC(=O)C(C(=O)Nc1nccs1)C1CCCCC1 (configuration not stated) | 5 | 25 | 21 | 15 | -6 | -1 | nt
O=C(CSc1cccc[n+]1[O-])c1cc(Cl)ccc1Cl | 0 | 3 | 59* | 10 | 28 | 7 | 77*
Cc1ccc2c(NC(=O)c3ccco3)cccc2n1 | 10 | -4 | 10 | 15 | -1 | 1 | nt
Cc1ccc(OCc2nc(-c3ccccn3)no2)c(Br)c1 | 14 | 42 | -1 | -11 | -4 | 0 | nt
CC1=NNC(=O)C1Cc1ccccc1C (configuration not stated) | 7 | 27 | 9 | 4 | -2 | 11 | nt
OC(CN1c2ccccc2Sc2ccccc21)Cn1nnc2ccccc21 (configuration not stated) | 41 | 14 | 14 | 14 | 20 | 24 | nt
O=C(Nc1ccc2c(c1)OCO2)c1ccc([N+](=O)[O-])cc1[N+](=O)[O-] | -37 | 13 | 28 | 24 | -6 | 13 | nt
O=C1NC(=Nc2ccccc2Cl)S/C1=C\c1cccc([N+](=O)[O-])c1 | 0 | 18 | 55* | 17 | 13 | 36 | 63*
CCc1cc2cc3c(cc2nc1SCC(=O)N1CCN(C(=O)c2ccco2)CC1)OCO3 | 13 | 14 | 33 | 21 | 0 | 1 | nt
C(=N\N1CCN(C2c3ccccc3-c3ccccc32)CC1)/c1ccccn1 | -23 | 18 | 54* | 24 | 3 | 36 | 32
Cc1nc(Cl)c(N=Cc2cccc([N+](=O)[O-])c2)c(Cl)n1 | 8 | -11 | 18 | 0 | 0 | 0 | nt
Cc1ccc(/C=N/NC(=S)NCCc2ccccc2)s1 | 13 | 12 | -3 | -60 | 5 | 10 | nt
N=c1sccn1CC(=O)Nc1cc(Cl)ccc1Oc1ccccc1 | 6 | -1 | 66* | 15 | 7 | 22 | 22
Cc1occc1C(=O)N/N=C/C(Br)=C\c1ccccc1 | 2 | 32 | 63* | 14 | 32 | 30 | 67*
Cc1ccc(Sc2ccc(CO)cc2[N+](=O)[O-])cc1 | 2 | 20 | 53* | 32 | -4 | 30 | 52*
CCOC(=O)[C@H]1[C@H]2COc3ccc(Br)cc3[C@@H]2N2C(=O)N(c3ccccc3)C(=O)[C@@]12C | nt | 2 | 50* | 24 | nt | 24 | 28
COC(=O)c1ccc(C(=O)Nc2ccc(C(C)C)cc2N)cc1 | 12 | 16 | -8 | 8 | -2 | 22 | nt
CCOC(=O)N1CCC(NC(=O)c2oc3c(C)c(C)ccc3c2C)CC1 | 10 | 20 | 60* | 37 | 3 | 30 | 58*
O=C1[C@H]2CCC=C[C@H]2[C@H](c2ccccc2Br)N1Cc1ccccc1 | nt | nt | 57* | 31 | nt | 17 | 32
Nc1c(N(Cc2ccco2)C(=O)c2ccc(Br)cc2)c(=O)[nH]c(=O)n1Cc1ccccc1 | nt | 4 | 59* | 6 | nt | 17 | 72*
Cc1nc(-c2ccc(NC(=O)C3CC3)cc2)cs1 | 17 | 21 | 54* | -7 | 0 | 18 | 40*
C[C@@H]1C(c2ccccc2)=NN(c2ccc(Br)cc2)[C@H]1C(=O)N1CCOC1=O | nt | nt | 59* | 32 | nt | 27 | 45*
SMILES | NALP1 inh | NALP3 yeast inh | tim23-1 inh | tim10-1 inh | SKKanGAS inh | TIM10 inh | tim23-1 confirm
CCCc1[nH][nH]c(=O)c1C(c1ccc(Br)cc1)C(C#N)C#N (configuration not stated) | 37 | 22 | 59* | 33 | 4 | 35 | 35
COc1cc(/C=C/c2ccc(O)cc2)cc(OC)c1 | 8 | -14 | 51* | 26 | 11 | 19 | 28
CC12CCC(c3c(C(=O)Nc4nccs4)nn(-c4ccccc4)c31)C2(C)C (configuration not stated) | 23 | 8 | 59* | 22 | ? | 34 | 57*
CCCc1[nH]n(-c2ccc([N+](=O)[O-])cc2)c(=O)c1C=NCCCn1ccnc1 | -2 | 18 | 8 | 7 | 4 | -16 | nt
Cc1cc(C(=O)Nc2nnc(C3CCCCC3)s2)no1 | nt | -24 | 47 | 23 | 0 | 36 | nt
COC(=O)c1cc(=O)n(Cc2cccs2)c(=Nc2ccc(F)cc2)s1 | 14 | 8 | 21 | 29 | 4 | 9 | nt
CCC(C)(C)C1CCC2(CC1)NC(=O)N(CC(=O)N(C)Cc1ccc(OC(F)F)cc1)C2=O (configuration not stated) | nt | 10 | 16 | 15 | -15 | 22 | nt
O=C(O)c1ccc([N+](=O)[O-])c2c1C(=O)c1ccccc1C2=O | nt | 8 | -1 | 10 | -2 | -12 | nt
CCC(C)n1c(=O)c(C(=O)Nc2ccccc2S(N)(=O)=O)c(O)c2ccccc21 (configuration not stated) | 15 | 24 | 54* | 33 | 42 | 38 | 35
O=[N+]([O-])c1ccc2[nH]nc(-c3ccccc3)c2c1 | 28 | 41 | 59* | 37 | -16 | 35 | 33
CCOC(=O)/C(=C/c1ccc(OC(=O)c2ccncc2)cc1)C(C)=O | -5 | 20 | 53* | 20 | nt | 27 | 70*
COC(=O)[C@H]1C[C@H]2[C@@H]3CC[C@H]4C[C@@H](OC)CC[C@]4(C)[C@H]3CC[C@]2(C)[C@@]2(CCCO2)O1 | nt | nt | 43 | 23 | nt | 6 | nt
CCOc1cc2sc(N3CCC(C(=O)NCCCN4CCCC4=O)CC3)nc2cc1Br | -10 | -3 | -5 | -3 | -1 | 7 | nt
Cc1ccc(C(c2nnnn2C2CCCCC2)N2CCc3ccccc32)cc1 (configuration not stated) | 32 | -8 | 32 | 27 | 20 | 24 | nt
CC(C)(C)C1=CC(=Nc2ccccc2N)C=C(C(C)(C)C)C1=O | 25 | 2 | 6 | 7 | 11 | -4 | nt
CCC(=O)NC(c1cc(Cl)c2cccnc2c1O)C(C)C (configuration not stated) | nt | 18 | 52* | 38 | nt | -17 | 53*
COC(=O)c1ccc2nc(NC(=O)C3CC3)sc2c1 | 24 | 16 | 51* | 34 | -3 | 33 | 50*
CC(=O)c1cccc(S(=O)(=O)N2CCn3cccc3C2C)c1 (configuration not stated) | nt | 14 | 4 | 12 | nt | 0 | nt
Cc1noc(C)c1-c1ccc2ncnc(NCC3CCCCN3C)c2c1 (configuration not stated) | nt | 15 | -9 | -17 | nt | -4 | nt
COc1cccc(CN2CC(C(=O)NCc3ccc(C)o3)CCC2=O)c1 (configuration not stated) | 4 | 13 | -6 | -5 | 8 | -3 | nt

Screens (PubChem BioAssay)
